Laboratory results taken from PubChem BioAssay (NCATS).
Results filed as inconclusive are left out. Activity calls are given as the source filed them. Calls follow the shape of the dose curve; as a rule, active = well fitted curve in the direction sought with a large enough effect; inconclusive = small, poorly fitted or top-dose-only effect, or another doubt; inactive = no such curve, though single readings can be large; an effect the other way counts as inactive or inconclusive.

What was measured:
NIH3T3 = test: qHTS assay to identify novel small-molecules to repurpose for Merkel cell carcinoma treatment (AID 1296009); settings: MCC and control cell lines, CellTiter-Glo viability, 72 h; at 44.8 µM (top of the series) unless noted; also: nearly all actives have a fitted effect of over 60% in size
How it was run: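 72 hr, 37 degree celsius; NPC 8-pt / MIPE 11-pt dose response; compound pinned in DMSO; CellTiter-Glo, 10 min RT, luminescence; normalized to no-cell and DMSO controls.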

C33A = test: Primary qHTS to identify gynecologic anti-cancer compounds using libraries of approved drugs and bioactive compounds (AID 1345084); settings: Gynecologic cancer cell panel viability, ATPlite luminescence, 48 h; series mostly up to 57.5 µM; also: nearly all actives have a fitted effect of over 55% in size
How it was run: (§1)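 Cell viability after 48 h drug treatment, ATPlite luminescence readout; five doses.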

CAOV3 = test: as above; settings: Gynecologic cancer cell panel viability, ATPlite luminescence, 48 h; series mostly up to 57.5 µM
How it was run: as §1

CASKI = test: as above; settings: Gynecologic cancer cell panel viability, ATPlite luminescence, 48 h; series mostly up to 57.5 µM
How it was run: as §1

Es-2 = test: as above; settings: Gynecologic cancer cell panel viability, ATPlite luminescence, 48 h; series mostly up to 57.5 µM
How it was run: as §1

HeLa = test: as above; settings: Gynecologic cancer cell panel viability, ATPlite luminescence, 48 h; series mostly up to 57.5 µM
How it was run: as §1

Hek293T = test: as above; settings: Gynecologic cancer cell panel viability, ATPlite luminescence, 48 h, control line for the selectivity index; series mostly up to 57.5 µM
How it was run: as §1

JEG-3 = test: as above; settings: Gynecologic cancer cell panel viability, ATPlite luminescence, 48 h; series mostly up to 57.5 µM
How it was run: as §1

OV90 = test: as above; settings: Gynecologic cancer cell panel viability, ATPlite luminescence, 48 h; series mostly up to 57.5 µM
How it was run: as §1

PA-1 = test: as above; settings: Gynecologic cancer cell panel viability, ATPlite luminescence, 48 h; series mostly up to 57.5 µM
How it was run: as §1

SKOV3 = test: as above; settings: Gynecologic cancer cell panel viability, ATPlite luminescence, 48 h; series mostly up to 57.5 µM
How it was run: as §1

Tov-21-G = test: as above; settings: Gynecologic cancer cell panel viability, ATPlite luminescence, 48 h; series mostly up to 57.5 µM
How it was run: as §1

Tov112D = test: as above; settings: Gynecologic cancer cell panel viability, ATPlite luminescence, 48 h; series mostly up to 57.5 µM
How it was run: as §1

Measured: Potency

Cc1cc(CO)c(O)c(C(=O)CC2CC(=O)NC(=O)C2)c1
inactive: all assays above

CN(C)CCC[C@]1(c2ccc(F)cc2)OCc2cc(C#N)ccc21
inactive: all assays above

COCc1c(O)c(C(=O)O)c(C)c2c1OC(=O)c1c(C)cc(O)c(CO)c1O2
inactive: all assays above

CC/C=C\CC1C(CC(=O)O)CCC1OC1OC(CO)C(O)C(O)C1O (stereo not drawn)
not listed: SKOV3
inactive: all other assays above

COc1ccc(C(=O)NCc2cc(C(C)C)no2)cc1OC1CCN(C)CC1
not listed: SKOV3
inactive: all other assays above

CC1(C)CCCC2(C)c3c4c(c(=O)oc(=O)c3=CCC12)=CCC1C(C)(C)CCCC41C (stereo not drawn)
inactive: NIH3T3 inactive [at 17.4 µM] | C33A | CAOV3 | CASKI | Es-2 | HeLa | Hek293T | JEG-3 | OV90 | PA-1 | Tov-21-G | Tov112D

O=C(O)Cn1nnc(-c2ccc(CN(CCCCOc3ccc(CN4CCCC4)cc3)CCc3ccccc3)cc2)n1
not listed: SKOV3
inactive: all other assays above

Cc1onc(-c2c(Cl)cccc2Cl)c1CC(=O)NCc1ccc(OCC(F)(F)F)nc1
inactive: all assays above

COC1OC(=O)C2=C1C1(C)CCCC(C)(C)C1CC2O (stereo not drawn)
not listed: SKOV3
inactive: all other assays above

CCC(C)C1NC(=O)C2C(C)CCN2C(=O)C(CC(O)CO)OC(=O)CCNC(=O)C(C)N(C)C(=O)C(C(C)C)N(C)C1=O (stereo not drawn)
inactive: NIH3T3 inactive [at 17.4 µM] | C33A | CAOV3 | CASKI | Es-2 | HeLa | Hek293T | JEG-3 | OV90 | PA-1 | Tov-21-G | Tov112D

CC(C)=CCC/C(C)=C/CO[C@@H]1O[C@H](CO[C@@H]2O[C@@H](CO)[C@H](O)[C@H]2O)[C@@H](O)[C@H](O)[C@H]1O
inactive: NIH3T3 inactive [at 17.4 µM] | C33A | CAOV3 | CASKI | Es-2 | HeLa | Hek293T | JEG-3 | OV90 | PA-1 | Tov-21-G | Tov112D

COc1cc(CO)cc(OC)c1O[C@@H]1O[C@H](CO)[C@@H](O)[C@H](O)[C@H]1O
not listed: SKOV3
inactive: all other assays above

CCCCNc1nc(N)c2[nH]c(=O)n(Cc3ccc(OCCN(C)C)nc3)c2n1
inactive: NIH3T3 inactive; activator | C33A | CAOV3 | CASKI | Es-2 | HeLa | Hek293T | JEG-3 | OV90 | PA-1 | Tov-21-G | Tov112D

CC(C)c1cc2c(c(O)c1O)[C@@]13CCCC(C)(C)C1[C@@H](O)[C@@H]2OC3=O (stereo partly drawn)
inactive: all assays above
